Results filed as inconclusive are left out. Some structures have more than one record in an assay (separate samples or runs), and their calls can disagree. Calls of active or inactive are those of the source. How the source made its calls, unless noted: active means hit-call score of the fitted dose curve at least 0.9, where 1 is the maximum; inactive means score below 0.9.
Key:
[1] = biological target: Nuclear respiratory factor 1 (Homo sapiens) (UniProt Q16656); assay: ATG_NRF1_CIS: Attagene CIS-FACTORIAL HepG2 Assay for human Nuclear Respiratory Factor 1 (NRF1) Orphan Gene (AID 2282987); settings: HepG2 NRF1 cis-element reporter, Attagene multiplex; actives raise or lower the signal
Summary of the method: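 Cells (HepG2, transient MRTU transfection) are exposed to compound for 24 h, then RNA isolated and reporter mRNA amplified and fluorescently labelled. Fragments are separated by capillary electrophoresis; signal change is fitted bidirectionally relative to DMSO.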

[2] = ATG_NFI_CIS: Attagene CIS-FACTORIAL HepG2 Assay for human Nuclear Factor I (NFI) (AID 2282989); settings: HepG2 cis-regulatory reporter, NFI response element transcription; actives raise or lower the signal
Summary of the method: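 Transient MRTU transfection of HepG2 → 24 h chemical dosing → total RNA, oligo(dT) RT → PCR, 6-FAM primer extension, HpaI cut → capillary electrophoresis. Endpoint fitted bidirectionally relative to DMSO.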

[3] = biological target: Myc proto-oncogene protein (Homo sapiens) (UniProt P01106); assay: ATG_Myc_CIS: Attagene CIS-FACTORIAL HepG2 Assay for human Myelocytomatosis (Myc) Proto-Oncogene Transcription Factor (AID 2282990); settings: HepG2, Attagene cis-reporter transcription factor activity; actives raise or lower the signal
Summary of the method: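 HepG2, transient MRTU transfection (cis promoters, endogenous TFs); 24 h dosing; TriZol RNA → oligo(dT) RT → PCR → 6-FAM primer extension → HpaI cut → CE. Bidirectional fit vs DMSO.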

[4] = ATG_NF_kB_CIS: Attagene CIS-FACTORIAL HepG2 Assay for human Nuclear Factor Kappa B (NF-kB) (AID 2282991); settings: HepG2 Attagene cis-factorial NF-kB reporter mRNA; actives raise or lower the signal
Summary of the method: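 Measures mRNA induction of an NF-kB-responsive cis-element reporter in HepG2 cells transfected with multiple reporter units, sampled 24 h post-dosing; quantified by fluorescence after RT-PCR and capillary electrophoresis, fitted for activation or inhibition against DMSO.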

[5] = ATG_Oct_MLP_CIS: Attagene CIS-FACTORIAL HepG2 Assay for human Octamer-Binding Transcription Factor (Oct) (AID 2282993); settings: HepG2 Attagene cis-factorial Oct reporter, mRNA; actives raise or lower the signal
Summary of the method: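 Transient MRTU transfection of HepG2 → 24 h compound treatment → RNA isolation, reverse transcription, PCR → 6-FAM primer extension, HpaI digest → capillary electrophoresis. Activity fitted both directions against DMSO.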

[6] = biological target: Cellular tumor antigen p53 (Homo sapiens) (UniProt P04637); assay: ATG_p53_CIS: Attagene CIS-FACTORIAL HepG2 Assay for human p53 Transcription Factor (AID 2282994); settings: HepG2 p53 cis-element reporter, Attagene mRNA; actives raise or lower the signal
Summary of the method: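 In HepG2 cells, reporter transcription units under cis-regulatory promoters were transiently introduced. Following 24 h treatment, RNA was processed to labelled, digested cDNA fragments read by capillary electrophoresis; fitting was bidirectional versus DMSO.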

[7] = BSK_3C_TissueFactor: BioMAP Diversity Plus: 3C Assay for Tissue Factor Biomarker Activity (AID 2282997); settings: BioMAP 3C HUVEC, tissue factor biomarker readout; actives raise or lower the signal
Summary of the method: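 HUVEC, 3C system, 24 h post-dose; Tissue Factor by ELISA; bidirectional fit vs DMSO baseline.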

[8] = BSK_3C_uPAR: BioMAP Diversity Plus: 3C Assay for Urokinase-type plasminogen activator receptor (uPAR) Biomarker Activity (AID 2282998); settings: BioMAP 3C HUVEC, uPAR biomarker ELISA; actives raise or lower the signal
Summary of the method: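 ELISA readout of uPAR on human vascular endothelium (umbilical vein primary cells), taken 24 h after chemical dosing. Increases and decreases are both fitted relative to DMSO vehicle.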

[9] = BSK_3C_VCAM1: BioMAP Diversity Plus: 3C Assay for Vascular cell adhesion molecule 1 (VCAM1) Biomarker Activity (AID 2282999); settings: BioMAP 3C HUVEC, VCAM1 ELISA, cytokine-stimulated; actives raise or lower the signal
Summary of the method: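 Activity fitted in both directions relative to DMSO, with ELISA measurement of the surface marker on primary HUVEC (3C) at 24 h post-treatment; parallel SRB staining (0.1% SRB, TCA-fixed, 560 nm) flagged overt cytotoxicity.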

[10] = BSK_4H_Eotaxin3: BioMAP Diversity Plus: 4H Assay for Eotaxin 3 Biomarker Activity (AID 2283000); settings: primary human endothelial cells (HUVEC); actives raise or lower the signal
Summary of the method: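 Readout is Eotaxin-3 (CCL26) level by ELISA in primary human umbilical vein endothelial cells harvested 24 h after chemical exposure; activity fitted in both directions against DMSO control.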

[11] = biological target: human Peroxisome Proliferator-activated Receptor alpha (PPARa), PPARA (gene 5465) (UniProt Q07869); assay: ATG_PPARa_TRANS: Attagene TRANS-FACTORIAL HepG2 Assay for human Peroxisome Proliferator-activated Receptor alpha (PPARa) (AID 2283001; active means hit-call score of the fitted dose curve at least 0.9, where 1 is the maximum)
Summary of the method: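 Transfected HepG2 cells treated with test chemical for 24 h. RNA isolated, reverse-transcribed with oligo(dT), PCR-amplified, FAM-labelled and HpaI-digested. Fragments sized by capillary electrophoresis; gain-of-signal fit relative to DMSO.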

[12] = read-out: Intercellular Adhesion Molecule 1 (ICAM1), ICAM1 (gene 3383); assay: BSK_3C_ICAM1: BioMAP Diversity Plus: 3C Assay for Intercellular Adhesion Molecule 1 (ICAM1) Biomarker Activity (AID 2283003); settings: primary human endothelial cells (HUVEC); actives raise or lower the signal
Summary of the method: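 ELISA read-out of ICAM-1; HUVEC (primary human), 3C system, 24 h post-dosing; bidirectional fit vs DMSO baseline.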

[13] = BSK_3C_Proliferation: Cell Proliferation Assessment in the BioMAP Diversity Plus: 3C Assay (AID 2283006); settings: primary human endothelial cells (HUVEC);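 on AC50: potency may reflect either rise or fall in cell number versus DMSO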
Summary of the method: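 HUVEC, sub-confluent; 48 h chemical exposure; 10% TCA fix, 0.1% SRB stain, A560 total protein. Gain or loss of signal fitted both directions vs DMSO control.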

[14] = biological target: Peroxisome proliferator-activated receptor gamma (Homo sapiens) (UniProt P37231); assay: ATG_PPARg_TRANS: Attagene TRANS-FACTORIAL HepG2 Assay for human Peroxisome Proliferator-activated Receptor-gamma (PPARg) (AID 2283007; active means hit-call score of the fitted dose curve at least 0.9, where 1 is the maximum)
Summary of the method: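 Gain-of-signal endpoint relative to DMSO, derived from reporter mRNA levels quantified by RT-PCR and capillary electrophoresis. Cells were HepG2 transiently expressing a chimeric NR-Gal4 construct with GAL4-UAS reporters, exposed to chemicals for 24 h.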

[15] = biological target: Nuclear receptor subfamily 1 group I member 2 (Homo sapiens) (UniProt O75469); assay: ATG_PXR_TRANS: Attagene TRANS-FACTORIAL HepG2 Assay for human Pregnane X Receptor (PXR) (AID 2283008; active means hit-call score of the fitted dose curve at least 0.9, where 1 is the maximum)
Summary of the method: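 Multiplexed TRANS reporter panel in HepG2; this component tracks PXR-Gal4-driven reporter mRNA after 24 h dosing, measured by RT-PCR with capillary electrophoresis fluorescence, fitted against DMSO.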

[16] = biological target: human Peroxisome Proliferator-activated Receptor delta (PPARd), PPARD (gene 5467) (UniProt Q03181); assay: ATG_PPARd_TRANS: Attagene TRANS-FACTORIAL HepG2 Assay for human Peroxisome Proliferator-activated Receptor delta (PPARd) (AID 2283002; active means hit-call score of the fitted dose curve at least 0.9, where 1 is the maximum)
Summary of the method: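 Transient HepG2 transfection (multiple GAL4-UAS RTUs, chimeric receptor-Gal4); 24 h dosing; total RNA → oligo(dT) RT → PCR → 6-FAM primer extension → HpaI cut → CE. Positive direction vs DMSO.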

[17] = biological target: human Retinoic Acid Receptor gamma (RARg), RARG (gene 5916) (UniProt P13631); assay: ATG_RARg_TRANS: Attagene TRANS-FACTORIAL HepG2 Assay for human Retinoic Acid Receptor gamma (RARg) (AID 2283009; active means hit-call score of the fitted dose curve at least 0.9, where 1 is the maximum)
Summary of the method: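 Readout: reporter transcript levels via RT-PCR, 6-FAM primer-extension labelling, HpaI digestion and capillary electrophoresis. Cells: HepG2 carrying transfected RARg-GAL4 chimera plus UAS reporter set. Dosing 24 h; DMSO negative control.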

[18] = ATG_NRF2_ARE_CIS: Attagene CIS-FACTORIAL HepG2 Assay for human Nuclear Factor Erythroid 2 Related Factor 2 (NFR2) response to Antioxidant Response Elements (ARE) (AID 2282992); settings: HepG2 Attagene ARE/NRF2 reporter, transcription factor activity; actives raise or lower the signal
Summary of the method: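 Using transiently transfected HepG2 cells exposed for 24 h, reporter mRNA levels were determined by RT-PCR with fluorescent primer extension and capillary electrophoresis, analysed for gain or loss of signal against DMSO.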

[19] = biological target: human Retinoic Acid Receptor beta (RARb), RARB (gene 5915) (UniProt P10826); assay: ATG_RARb_TRANS: Attagene TRANS-FACTORIAL HepG2 Assay for human Retinoic Acid Receptor beta (AID 2283004; active means hit-call score of the fitted dose curve at least 0.9, where 1 is the maximum)
Summary of the method: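 Readout is reporter mRNA induction: RNA reverse-transcribed, PCR-amplified, FAM-labelled, HpaI-cut and resolved by capillary electrophoresis. Transiently transfected HepG2 cells carrying exogenous NR–Gal4 chimeras were dosed for 24 h; activity fitted upward relative to DMSO.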

[20] = biological target: Retinoic acid receptor alpha (Homo sapiens) (UniProt P10276); assay: ATG_RARa_TRANS: Attagene TRANS-FACTORIAL HepG2 Assay for human Retinoic Acid Receptor alpha (RARa) (AID 2283005; active means hit-call score of the fitted dose curve at least 0.9, where 1 is the maximum)
Summary of the method: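 Reporter transcripts, measured by RT-PCR with fluorescent labeling and capillary electrophoresis after 24 h dosing, reflect activity of an exogenous human RARa–GAL4 fusion in transiently transfected HepG2. Fitted for increase relative to DMSO.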

Measured: AC50

Chain of human Peroxisome Proliferator-activated Receptor alpha (PPARa), PPARA (gene 5465) (Q07869 whole entry, looked up, the tested form may be a part): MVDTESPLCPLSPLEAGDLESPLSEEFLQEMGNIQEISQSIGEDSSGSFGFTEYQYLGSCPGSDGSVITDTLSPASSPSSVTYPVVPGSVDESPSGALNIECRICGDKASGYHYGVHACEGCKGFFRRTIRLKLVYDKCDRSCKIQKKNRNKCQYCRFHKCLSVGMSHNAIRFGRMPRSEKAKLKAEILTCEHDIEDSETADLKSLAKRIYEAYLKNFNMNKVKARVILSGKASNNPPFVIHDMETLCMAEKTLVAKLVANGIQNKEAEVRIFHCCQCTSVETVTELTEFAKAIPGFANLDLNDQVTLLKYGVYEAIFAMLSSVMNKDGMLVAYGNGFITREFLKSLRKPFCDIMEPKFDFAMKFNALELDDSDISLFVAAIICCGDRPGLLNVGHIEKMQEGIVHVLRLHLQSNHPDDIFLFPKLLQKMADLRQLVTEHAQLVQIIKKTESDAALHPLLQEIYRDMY
Chain of Peroxisome proliferator-activated receptor gamma (Homo sapiens) (P37231 whole entry, looked up, the tested form may be a part): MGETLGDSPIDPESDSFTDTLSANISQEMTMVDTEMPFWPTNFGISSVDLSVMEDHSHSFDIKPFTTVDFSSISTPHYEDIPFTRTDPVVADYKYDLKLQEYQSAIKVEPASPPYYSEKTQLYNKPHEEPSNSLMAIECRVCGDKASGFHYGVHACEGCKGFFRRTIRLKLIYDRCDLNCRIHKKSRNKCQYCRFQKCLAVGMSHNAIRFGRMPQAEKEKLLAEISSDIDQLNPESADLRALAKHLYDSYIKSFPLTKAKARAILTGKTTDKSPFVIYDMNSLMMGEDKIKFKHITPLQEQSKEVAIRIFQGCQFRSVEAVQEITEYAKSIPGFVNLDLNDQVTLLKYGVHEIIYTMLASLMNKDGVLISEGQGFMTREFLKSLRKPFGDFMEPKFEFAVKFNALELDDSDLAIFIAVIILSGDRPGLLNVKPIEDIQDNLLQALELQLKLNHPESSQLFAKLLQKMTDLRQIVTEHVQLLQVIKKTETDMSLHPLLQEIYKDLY
Chain of Cellular tumor antigen p53 (Homo sapiens) (P04637 whole entry, looked up, the tested form may be a part): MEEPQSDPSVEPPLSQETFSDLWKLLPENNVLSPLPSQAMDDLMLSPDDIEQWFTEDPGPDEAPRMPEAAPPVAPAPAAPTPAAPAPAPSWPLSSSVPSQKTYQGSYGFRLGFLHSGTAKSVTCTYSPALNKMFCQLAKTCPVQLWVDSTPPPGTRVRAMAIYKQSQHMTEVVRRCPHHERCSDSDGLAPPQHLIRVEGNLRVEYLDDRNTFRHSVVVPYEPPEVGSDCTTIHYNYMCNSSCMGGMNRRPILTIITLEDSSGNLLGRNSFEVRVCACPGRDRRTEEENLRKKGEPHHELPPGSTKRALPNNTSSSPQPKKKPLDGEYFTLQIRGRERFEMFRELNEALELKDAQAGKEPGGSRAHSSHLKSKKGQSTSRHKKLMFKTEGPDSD
Chain of Nuclear respiratory factor 1 (Homo sapiens) (Q16656 whole entry, looked up, the tested form may be a part): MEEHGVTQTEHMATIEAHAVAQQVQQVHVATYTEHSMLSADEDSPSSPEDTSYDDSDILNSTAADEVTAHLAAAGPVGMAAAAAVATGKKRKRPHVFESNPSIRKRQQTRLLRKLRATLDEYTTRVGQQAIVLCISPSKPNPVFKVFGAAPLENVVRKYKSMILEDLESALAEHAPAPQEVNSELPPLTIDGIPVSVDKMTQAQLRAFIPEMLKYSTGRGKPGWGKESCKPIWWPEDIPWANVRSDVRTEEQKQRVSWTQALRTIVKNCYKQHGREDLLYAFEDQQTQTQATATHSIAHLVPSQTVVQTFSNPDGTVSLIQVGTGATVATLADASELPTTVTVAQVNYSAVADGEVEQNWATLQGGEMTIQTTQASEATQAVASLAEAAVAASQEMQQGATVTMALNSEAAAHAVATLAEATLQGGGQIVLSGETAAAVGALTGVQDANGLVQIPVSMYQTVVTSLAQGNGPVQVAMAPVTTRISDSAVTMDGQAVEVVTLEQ
Chain of Nuclear receptor subfamily 1 group I member 2 (Homo sapiens) (O75469 whole entry, looked up, the tested form may be a part): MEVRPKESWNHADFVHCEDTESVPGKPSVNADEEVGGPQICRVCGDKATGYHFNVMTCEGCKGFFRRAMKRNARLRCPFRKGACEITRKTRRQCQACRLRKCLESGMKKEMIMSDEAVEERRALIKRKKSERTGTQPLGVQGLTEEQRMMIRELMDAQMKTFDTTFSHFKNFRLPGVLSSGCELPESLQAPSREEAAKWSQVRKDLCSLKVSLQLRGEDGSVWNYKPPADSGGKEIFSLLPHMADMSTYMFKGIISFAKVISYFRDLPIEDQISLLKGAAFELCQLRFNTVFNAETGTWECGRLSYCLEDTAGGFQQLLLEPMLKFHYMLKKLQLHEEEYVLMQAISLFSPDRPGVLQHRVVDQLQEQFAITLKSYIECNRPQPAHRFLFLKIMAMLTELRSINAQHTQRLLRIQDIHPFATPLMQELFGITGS
Chain of Myc proto-oncogene protein (Homo sapiens) (P01106 whole entry, looked up): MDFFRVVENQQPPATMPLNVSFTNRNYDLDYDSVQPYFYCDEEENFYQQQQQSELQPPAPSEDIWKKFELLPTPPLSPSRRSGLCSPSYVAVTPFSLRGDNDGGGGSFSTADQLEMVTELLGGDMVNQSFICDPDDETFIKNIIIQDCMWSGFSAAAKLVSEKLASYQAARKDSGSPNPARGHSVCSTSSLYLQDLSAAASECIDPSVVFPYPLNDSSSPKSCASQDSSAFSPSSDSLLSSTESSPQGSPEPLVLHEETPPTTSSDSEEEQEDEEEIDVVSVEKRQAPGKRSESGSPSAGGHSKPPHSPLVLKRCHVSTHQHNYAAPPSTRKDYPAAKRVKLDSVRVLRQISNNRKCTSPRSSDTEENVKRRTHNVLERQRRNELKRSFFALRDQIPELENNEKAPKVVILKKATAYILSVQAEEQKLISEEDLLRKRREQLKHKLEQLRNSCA
Chain of human Retinoic Acid Receptor gamma (RARg), RARG (gene 5916) (P13631 whole entry, looked up, the tested form may be a part): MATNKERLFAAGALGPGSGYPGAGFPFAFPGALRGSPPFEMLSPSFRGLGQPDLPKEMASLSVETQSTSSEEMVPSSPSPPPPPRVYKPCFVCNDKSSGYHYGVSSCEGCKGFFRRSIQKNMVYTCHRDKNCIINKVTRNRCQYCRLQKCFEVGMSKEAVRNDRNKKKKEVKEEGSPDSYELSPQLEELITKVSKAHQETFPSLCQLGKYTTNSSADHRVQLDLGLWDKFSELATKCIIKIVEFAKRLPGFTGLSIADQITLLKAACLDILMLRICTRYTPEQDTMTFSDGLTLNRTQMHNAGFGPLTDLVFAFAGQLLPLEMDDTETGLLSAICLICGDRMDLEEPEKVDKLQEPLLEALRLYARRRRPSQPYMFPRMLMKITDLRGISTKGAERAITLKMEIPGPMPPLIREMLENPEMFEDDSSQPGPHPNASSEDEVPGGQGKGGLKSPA
Chain of Retinoic acid receptor alpha (Homo sapiens) (P10276 whole entry, looked up, the tested form may be a part): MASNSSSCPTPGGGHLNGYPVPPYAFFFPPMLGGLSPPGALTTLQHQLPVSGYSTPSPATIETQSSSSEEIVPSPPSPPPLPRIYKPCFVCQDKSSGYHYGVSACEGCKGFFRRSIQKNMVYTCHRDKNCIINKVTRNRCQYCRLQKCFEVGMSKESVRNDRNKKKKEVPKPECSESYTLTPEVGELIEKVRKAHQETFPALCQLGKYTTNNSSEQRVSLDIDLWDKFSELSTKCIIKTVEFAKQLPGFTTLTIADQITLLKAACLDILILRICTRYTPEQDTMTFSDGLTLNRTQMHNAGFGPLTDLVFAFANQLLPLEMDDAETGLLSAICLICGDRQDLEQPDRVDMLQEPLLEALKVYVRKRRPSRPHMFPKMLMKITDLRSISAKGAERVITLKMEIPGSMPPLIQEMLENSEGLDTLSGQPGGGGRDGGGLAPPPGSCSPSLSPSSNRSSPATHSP
Chain of human Peroxisome Proliferator-activated Receptor delta (PPARd), PPARD (gene 5467) (Q03181 whole entry, looked up, the tested form may be a part): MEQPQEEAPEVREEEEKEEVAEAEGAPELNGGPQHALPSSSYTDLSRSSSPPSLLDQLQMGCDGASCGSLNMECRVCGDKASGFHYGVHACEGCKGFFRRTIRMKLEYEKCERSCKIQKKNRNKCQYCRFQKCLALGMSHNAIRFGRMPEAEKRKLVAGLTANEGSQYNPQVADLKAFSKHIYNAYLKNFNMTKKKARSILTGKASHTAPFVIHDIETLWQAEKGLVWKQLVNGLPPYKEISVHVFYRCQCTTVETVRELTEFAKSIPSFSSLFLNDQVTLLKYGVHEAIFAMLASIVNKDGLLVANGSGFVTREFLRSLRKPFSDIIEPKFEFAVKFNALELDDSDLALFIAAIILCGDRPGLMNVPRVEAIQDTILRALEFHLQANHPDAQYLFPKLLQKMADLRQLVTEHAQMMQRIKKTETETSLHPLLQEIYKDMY
Chain of human Retinoic Acid Receptor beta (RARb), RARB (gene 5915) (P10826 whole entry, looked up, the tested form may be a part): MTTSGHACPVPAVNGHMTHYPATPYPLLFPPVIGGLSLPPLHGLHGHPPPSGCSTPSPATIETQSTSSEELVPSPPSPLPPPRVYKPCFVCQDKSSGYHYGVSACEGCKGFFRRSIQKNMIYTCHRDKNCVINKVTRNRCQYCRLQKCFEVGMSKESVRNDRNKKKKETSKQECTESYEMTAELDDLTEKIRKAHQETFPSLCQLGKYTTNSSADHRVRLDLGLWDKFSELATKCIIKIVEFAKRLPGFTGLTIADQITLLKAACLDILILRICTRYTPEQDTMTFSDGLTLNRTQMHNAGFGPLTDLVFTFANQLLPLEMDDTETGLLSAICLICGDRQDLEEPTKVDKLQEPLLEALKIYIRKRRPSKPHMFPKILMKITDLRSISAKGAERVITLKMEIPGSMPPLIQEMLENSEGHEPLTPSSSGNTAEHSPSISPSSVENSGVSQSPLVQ

Cn1c(=O)c2[nH]cnc2n(C)c1=O
not listed: [16] | [17] | [18] | [19] | [20]
inactive: all other assays above

CCCOc1ccc(S(=O)(=O)N2CCN(CC)CC2)cc1-c1nc2c(CC)n(Cc3ccccn3)nc2c(=O)[nH]1
active: [4] 51 µM | [14] 7.76 µM | [15] 1.17 µM
not listed: [6] | [11] | [18] | [19] | [20]
inactive: all other assays above

FC(F)=C(F)C(F)(F)C(F)(F)C(F)(F)C(F)(F)C(F)(F)C(F)(F)F
inactive: [1] | [2] | [3] | [4] | [18] | [5] | [6] | [7] | [8] | [9] | [10] | [11] | [16] | [12] | [19] | [20] | [13] | [14] | [15] | [17]
active: [18] 86.6 µM | [5] 267 µM

CCCCC(CC)C(=O)OCCOCCOCCOC(=O)C(CC)CCCC (stereo not drawn)
active: [15] 27.5 µM
not listed: [11] | [17] | [18] | [19]
inactive: all other assays above

CCCCCCCCCC
active: [13] 0.781 µM
not listed: [14] | [15] | [16] | [17] | [19] | [20]
inactive: all other assays above

C=CCc1cc(S(=O)(=O)c2ccc(O)c(CC=C)c2)ccc1O
active: [1] 33.4 µM | [7] 32 µM | [8] 12.8 µM | [9] 32 µM | [10] 27.1 µM | [12] 29.3 µM | [13] 25.8 µM | [14] 9.21 µM | [15] 3.16 µM
inactive: [2] | [3] | [4] | [5] | [11] | [16]

Cc1ccc(S(=O)(=O)NC(=O)NN2CCCCCC2)cc1
not listed: [6] | [16] | [19] | [20]
inactive: all other assays above

Source: PubChem BioAssay (EPA / NIEHS)
